# According to paper PMC11062922 (Nature Chemical Biology, 2023):
# Like-named read-outs stand apart in the source and are kept apart here.
# Tests used:
# RPS6KA4 = details: read-out: apparent Kd, n = 1
# TNIK = details: read-out: apparent Kd, n = 1
# [1] = compound concentrations:100 nM and 1000 nM (sheet 'Lestaurtinib' of Supplementary Table 1),run:Lestaurtinib_02724_R3,Plate:MR021
# [2] = compound concentrations:100 nM and 1000 nM (sheet 'Lestaurtinib' of Supplementary Table 1),run:Lestaurtinib_02741_R1,Plate:MR023
# [3] = compound concentrations:100 nM and 1000 nM (sheet 'Lestaurtinib' of Supplementary Table 1),run:Lestaurtinib_02741_R2,Plate:MR023
# [4] = compound concentrations:100 nM and 1000 nM (sheet 'Lestaurtinib' of Supplementary Table 1),run:Lestaurtinib_02741_R3,Plate:MR023
# [5] = compound concentrations:100 nM and 1000 nM (sheet 'Lestaurtinib' of Supplementary Table 1),run:Lestaurtinib_02752_R1,Plate:MR025
# [6] = compound concentrations:100 nM and 1000 nM (sheet 'Lestaurtinib' of Supplementary Table 1),run:Lestaurtinib_02765_R2,Plate:MR026
# [7] = compound concentrations:100 nM and 1000 nM (sheet 'Lestaurtinib' of Supplementary Table 1),run:Lestaurtinib_02766_R2,Plate:MR027
# [8] = compound concentrations:100 nM and 1000 nM (sheet 'Lestaurtinib' of Supplementary Table 1),run:Lestaurtinib_02766_R3,Plate:MR027
# [9] = compound concentrations:100 nM and 1000 nM (sheet 'Lestaurtinib' of Supplementary Table 1),run:Lestaurtinib_02768_R1,Plate:MR028
# [10] = compound concentrations:100 nM and 1000 nM (sheet 'Lestaurtinib' of Supplementary Table 1),run:Lestaurtinib_02768_R3,Plate:MR028
# [11] = compound concentrations:100 nM and 1000 nM (sheet 'Lestaurtinib' of Supplementary Table 1),run:Lestaurtinib_02795_R2,Plate:MR022
substance,measurement,setting,value
Lestaurtinib,potency estimated from few doses,"RPS6KA4; compound concentrations:100 nM and 1000 nM (sheet 'Lestaurtinib' of Supplementary Table 1),run:Lestaurtinib_02724_R2,Plate:MR021",1150 nM
same,potency estimated from few doses,RPS6KA4; [1],731 nM
same,potency estimated from few doses,RPS6KA4; [2],865 nM
same,potency estimated from few doses,RPS6KA4; [3],999 nM
same,potency estimated from few doses,RPS6KA4; [4],1130 nM
same,potency estimated from few doses,"RPS6KA4; compound concentrations:100 nM and 1000 nM (sheet 'Lestaurtinib' of Supplementary Table 1),run:Lestaurtinib_02748_R1,Plate:MR024",769 nM
same,potency estimated from few doses,"RPS6KA4; compound concentrations:100 nM and 1000 nM (sheet 'Lestaurtinib' of Supplementary Table 1),run:Lestaurtinib_02748_R3,Plate:MR024",638 nM
same,potency estimated from few doses,RPS6KA4; [5],1210 nM
same,potency estimated from few doses,"RPS6KA4; compound concentrations:100 nM and 1000 nM (sheet 'Lestaurtinib' of Supplementary Table 1),run:Lestaurtinib_02765_R1,Plate:MR026",1510 nM
same,potency estimated from few doses,RPS6KA4; [6],1150 nM
same,potency estimated from few doses,"RPS6KA4; compound concentrations:100 nM and 1000 nM (sheet 'Lestaurtinib' of Supplementary Table 1),run:Lestaurtinib_02766_R1,Plate:MR027",911 nM
same,potency estimated from few doses,RPS6KA4; [7],974 nM
same,potency estimated from few doses,RPS6KA4; [8],783 nM
same,potency estimated from few doses,RPS6KA4; [9],814 nM
same,potency estimated from few doses,"RPS6KA4; compound concentrations:100 nM and 1000 nM (sheet 'Lestaurtinib' of Supplementary Table 1),run:Lestaurtinib_02768_R2,Plate:MR028",841 nM
same,potency estimated from few doses,RPS6KA4; [10],954 nM
same,potency estimated from few doses,RPS6KA4; [11],1420 nM
same,potency estimated from few doses,"RPS6KA4; compound concentrations:100 nM and 1000 nM (sheet 'Lestaurtinib' of Supplementary Table 1),run:Lestaurtinib_02802_R2,Plate:MR029",865 nM
same,potency estimated from few doses,"RPS6KA4; compound concentrations:100 nM and 1000 nM (sheet 'Lestaurtinib' of Supplementary Table 1),run:Lestaurtinib_02802_R3,Plate:MR029",770 nM
same,potency estimated from few doses,"RPS6KA4; compound concentrations:100 nM and 1000 nM (sheet 'Lestaurtinib' of Supplementary Table 1),run:Lestaurtinib_02896_R1,Plate:MR030",748 nM
same,potency estimated from few doses,"RPS6KA4; compound concentrations:100 nM and 1000 nM (sheet 'Lestaurtinib' of Supplementary Table 1),run:Lestaurtinib_02896_R2,Plate:MR030",1150 nM
same,potency estimated from few doses,"RPS6KA4; compound concentrations:100 nM and 1000 nM (sheet 'Lestaurtinib' of Supplementary Table 1),run:Lestaurtinib_03172_R1,Plate:MR031",1350 nM
same,potency estimated from few doses,"RPS6KA4; compound concentrations:100 nM and 1000 nM (sheet 'Lestaurtinib' of Supplementary Table 1),run:Lestaurtinib_03172_R2,Plate:MR031",771 nM
same,potency estimated from few doses,"RPS6KA4; compound concentrations:100 nM and 1000 nM (sheet 'Lestaurtinib' of Supplementary Table 1),run:Lestaurtinib_03252_R2,Plate:MR032",1300 nM
same,potency estimated from few doses,"RPS6KA4; compound concentrations:100 nM and 1000 nM (sheet 'Lestaurtinib' of Supplementary Table 1),run:Lestaurtinib_03260_R3,Plate:MR033",1400 nM
same,potency estimated from few doses,"TNIK; compound concentrations:100 nM and 1000 nM (sheet 'Lestaurtinib' of Supplementary Table 1),run:Lestaurtinib_02339_R2,Plate:MR001",798 nM
same,potency estimated from few doses,"TNIK; compound concentrations:100 nM and 1000 nM (sheet 'Lestaurtinib' of Supplementary Table 1),run:Lestaurtinib_02364_R2,Plate:MR002",206 nM
same,potency estimated from few doses,"TNIK; compound concentrations:100 nM and 1000 nM (sheet 'Lestaurtinib' of Supplementary Table 1),run:Lestaurtinib_02367_R1,Plate:MR003",1130 nM
same,potency estimated from few doses,"TNIK; compound concentrations:100 nM and 1000 nM (sheet 'Lestaurtinib' of Supplementary Table 1),run:Lestaurtinib_02367_R2,Plate:MR003",460 nM
same,potency estimated from few doses,"TNIK; compound concentrations:100 nM and 1000 nM (sheet 'Lestaurtinib' of Supplementary Table 1),run:Lestaurtinib_02367_R3,Plate:MR003",1930 nM
same,potency estimated from few doses,"TNIK; compound concentrations:100 nM and 1000 nM (sheet 'Lestaurtinib' of Supplementary Table 1),run:Lestaurtinib_02407_R1,Plate:MR005",160 nM
same,potency estimated from few doses,"TNIK; compound concentrations:100 nM and 1000 nM (sheet 'Lestaurtinib' of Supplementary Table 1),run:Lestaurtinib_02407_R2,Plate:MR005",772 nM
same,potency estimated from few doses,"TNIK; compound concentrations:100 nM and 1000 nM (sheet 'Lestaurtinib' of Supplementary Table 1),run:Lestaurtinib_02407_R3,Plate:MR005",136 nM
same,potency estimated from few doses,"TNIK; compound concentrations:100 nM and 1000 nM (sheet 'Lestaurtinib' of Supplementary Table 1),run:Lestaurtinib_02422_R1,Plate:MR006",1750 nM
same,potency estimated from few doses,"TNIK; compound concentrations:100 nM and 1000 nM (sheet 'Lestaurtinib' of Supplementary Table 1),run:Lestaurtinib_02437_R1,Plate:MR007",1310 nM
same,potency estimated from few doses,"TNIK; compound concentrations:100 nM and 1000 nM (sheet 'Lestaurtinib' of Supplementary Table 1),run:Lestaurtinib_02443_R2,Plate:MR009",687 nM
same,potency estimated from few doses,"TNIK; compound concentrations:100 nM and 1000 nM (sheet 'Lestaurtinib' of Supplementary Table 1),run:Lestaurtinib_02473_R1,Plate:MR010",165 nM
same,potency estimated from few doses,"TNIK; compound concentrations:100 nM and 1000 nM (sheet 'Lestaurtinib' of Supplementary Table 1),run:Lestaurtinib_02482_R1,Plate:MR011",994 nM
same,potency estimated from few doses,"TNIK; compound concentrations:100 nM and 1000 nM (sheet 'Lestaurtinib' of Supplementary Table 1),run:Lestaurtinib_02487_R2,Plate:MR012",159 nM
same,potency estimated from few doses,"TNIK; compound concentrations:100 nM and 1000 nM (sheet 'Lestaurtinib' of Supplementary Table 1),run:Lestaurtinib_02487_R3,Plate:MR012",481 nM
same,potency estimated from few doses,"TNIK; compound concentrations:100 nM and 1000 nM (sheet 'Lestaurtinib' of Supplementary Table 1),run:Lestaurtinib_02496_R2,Plate:MR013",764 nM
same,potency estimated from few doses,"TNIK; compound concentrations:100 nM and 1000 nM (sheet 'Lestaurtinib' of Supplementary Table 1),run:Lestaurtinib_02496_R3,Plate:MR013",887 nM
same,potency estimated from few doses,"TNIK; compound concentrations:100 nM and 1000 nM (sheet 'Lestaurtinib' of Supplementary Table 1),run:Lestaurtinib_02566_R1,Plate:MR014",845 nM
same,potency estimated from few doses,"TNIK; compound concentrations:100 nM and 1000 nM (sheet 'Lestaurtinib' of Supplementary Table 1),run:Lestaurtinib_02566_R2,Plate:MR014",581 nM
same,potency estimated from few doses,"TNIK; compound concentrations:100 nM and 1000 nM (sheet 'Lestaurtinib' of Supplementary Table 1),run:Lestaurtinib_02572_R3,Plate:MR015",52 nM
same,potency estimated from few doses,"TNIK; compound concentrations:100 nM and 1000 nM (sheet 'Lestaurtinib' of Supplementary Table 1),run:Lestaurtinib_02577_R2,Plate:MR016",582 nM
same,potency estimated from few doses,"TNIK; compound concentrations:100 nM and 1000 nM (sheet 'Lestaurtinib' of Supplementary Table 1),run:Lestaurtinib_02577_R3,Plate:MR016",885 nM
same,potency estimated from few doses,"TNIK; compound concentrations:100 nM and 1000 nM (sheet 'Lestaurtinib' of Supplementary Table 1),run:Lestaurtinib_02584_R1,Plate:MR017",680 nM
same,potency estimated from few doses,"TNIK; compound concentrations:100 nM and 1000 nM (sheet 'Lestaurtinib' of Supplementary Table 1),run:Lestaurtinib_02584_R2,Plate:MR017",717 nM
same,potency estimated from few doses,"TNIK; compound concentrations:100 nM and 1000 nM (sheet 'Lestaurtinib' of Supplementary Table 1),run:Lestaurtinib_02584_R3,Plate:MR017",641 nM
same,potency estimated from few doses,"TNIK; compound concentrations:100 nM and 1000 nM (sheet 'Lestaurtinib' of Supplementary Table 1),run:Lestaurtinib_02601_R1,Plate:MR018",756 nM
same,potency estimated from few doses,"TNIK; compound concentrations:100 nM and 1000 nM (sheet 'Lestaurtinib' of Supplementary Table 1),run:Lestaurtinib_02601_R2,Plate:MR018",146 nM
same,potency estimated from few doses,"TNIK; compound concentrations:100 nM and 1000 nM (sheet 'Lestaurtinib' of Supplementary Table 1),run:Lestaurtinib_02624_R1,Plate:MR020",562 nM
same,potency estimated from few doses,"TNIK; compound concentrations:100 nM and 1000 nM (sheet 'Lestaurtinib' of Supplementary Table 1),run:Lestaurtinib_02624_R2,Plate:MR020",154 nM
same,potency estimated from few doses,TNIK; [1],507 nM
same,potency estimated from few doses,TNIK; [2],208 nM
same,potency estimated from few doses,TNIK; [3],627 nM
same,potency estimated from few doses,TNIK; [4],536 nM
same,potency estimated from few doses,TNIK; [5],708 nM
same,potency estimated from few doses,"TNIK; compound concentrations:100 nM and 1000 nM (sheet 'Lestaurtinib' of Supplementary Table 1),run:Lestaurtinib_02752_R2,Plate:MR025",671 nM
same,potency estimated from few doses,TNIK; [6],797 nM
same,potency estimated from few doses,"TNIK; compound concentrations:100 nM and 1000 nM (sheet 'Lestaurtinib' of Supplementary Table 1),run:Lestaurtinib_02765_R3,Plate:MR026",836 nM
same,potency estimated from few doses,TNIK; [7],806 nM
same,potency estimated from few doses,TNIK; [8],130 nM
same,potency estimated from few doses,TNIK; [9],142 nM
same,potency estimated from few doses,TNIK; [10],785 nM
same,potency estimated from few doses,"TNIK; compound concentrations:100 nM and 1000 nM (sheet 'Lestaurtinib' of Supplementary Table 1),run:Lestaurtinib_02795_R1,Plate:MR022",573 nM
same,potency estimated from few doses,TNIK; [11],154 nM
same,potency estimated from few doses,"TNIK; compound concentrations:100 nM and 1000 nM (sheet 'Lestaurtinib' of Supplementary Table 1),run:Lestaurtinib_02795_R3,Plate:MR022",504 nM
same,potency estimated from few doses,"TNIK; compound concentrations:100 nM and 1000 nM (sheet 'Lestaurtinib' of Supplementary Table 1),run:Lestaurtinib_02802_R1,Plate:MR029",121 nM
